Source: PubChem BioAssay
Active and inactive are the calls of the source.

Columns and labels:
[1] = E. coli DRC41 culture turbidity changes, primary screen, E. coli filamentation inducer project, strain DRC41, OD650, 48 h (AID 1152);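 also: E. coli MC1000 strain DRC41 lacking acrAB efflux pump and sulA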; settings: E. coli DRC41 (acrAB sulA), higher = more signal, called active from +8 up or from −8 down
[2] = small-molecule binders of probe aLefty1, primary screen, biochemical, small-molecule microarray, 635/667 nm fluorescence (AID 1153); settings: higher = more signal;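 also: score merges spot fluorescence with signal-to-noise ratio from the scanned slide images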
[3] = PSAC antagonists in infected red cells, primary screen, cell-based, P. falciparum Indochina, OD700, 1 h (AID 1154); settings: P. falciparum Indochina infected RBC osmotic lysis, higher = more signal, called active from +8 up or from −8 down
[4] = PSAC antagonists in infected red cells, primary screen, cell-based, P. falciparum Indochina, OD700, 2 h (AID 1155);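 also: lysis reports solute entry through the parasite surface anion channel PSAC; channel blockers reduce lysis of infected cells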; settings: P. falciparum Indochina infected erythrocytes, osmotic lysis OD700; higher = more signal, called active from +8 up or from −8 down
[5] = osmotic lysis modulators in infected erythrocytes, primary screen, PSAC antagonist project, cell-based, P. falciparum Indochina, OD700, 3 h (AID 1156); settings: higher = more signal, called active from +8 up or from −8 down
[6] = PSAC antagonists in infected red cells, primary screen, cell-based, P. falciparum Indochina, OD700, 18 h (AID 1157); settings: P. falciparum Indochina infected erythrocytes, osmotic lysis OD700, 18 h; higher = more signal, called active from +8 up or from −8 down
[7] = modulators of S6 phosphorylation in cells, primary screen, cell-based, A549, cytoblot, luminescence, serum-stimulated (AID 1158); settings: A549 phospho-S6 cytoblot, 5 h, higher = more signal;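 also: serum-stimulated A549 lung adenocarcinoma cells; signal is phosphorylated S6 detected by cytoblot immunostaining with HRP secondary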
[8] = molecular target: NADPH oxidase 2 (Homo sapiens) (UniProt P04839); assay: NOX2-dependent H2O2 signal modulators, primary screen, NOX inhibitor project, cell-based, HEK293-NOX2, PMA-stimulated, Amplex Red fluorescence (AID 1159); settings: 45 min, higher = more signal, called active from +8 up or from −8 down; also: test concentration not given here
[9] = molecular target: NADPH oxidase 4 (Homo sapiens) (UniProt Q9NPH5); assay: NOX4-dependent H2O2 signal modulators, primary screen, NOX inhibitor project, cell-based, HEK293-NOX4, tetracycline-induced, Amplex Red fluorescence (AID 1160); settings: 45 min, higher = more signal, called active from +8 up or from −8 down
[10] = molecular target: NADPH oxidase 5 (Homo sapiens) (UniProt Q96PH1); assay: NOX5-dependent H2O2 signal modulators, primary screen, NOX inhibitor project, cell-based, HEK293-NOX5, Amplex Red fluorescence (AID 1161); settings: HEK293-NOX5, ionomycin, 45 min, higher = more signal
[11] = A549 cell viability effects, profiling panel, calcein-AM fluorescence, 48 h, basal (AID 1162); settings: higher = more signal; also: test concentration not given here
[12] = adipocyte viability effects, profiling panel, cell-based, 3T3-L1 adipocytes, calcein-AM fluorescence, 48 h, basal (AID 1163); settings: 3T3-L1 adipocytes viability, higher = more signal; also: test concentration not given here
[13] = HepG2 cell viability effects, profiling panel, calcein-AM fluorescence, 48 h, basal (AID 1164); settings: higher = more signal; also: test concentration not given here
[14] = MM1S cell viability effects, profiling panel, calcein-AM fluorescence, 48 h, basal (AID 1165); settings: higher = more signal;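 also: viability of MM1S multiple myeloma cells under basal unstimulated conditions; test concentration not given here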
[15] = basal RPMI8226 viability, no added stimulus, profiling panel, cell-based, calcein-AM fluorescence, 48 h, PK04 Diversity Set (AID 1166); settings: RPMI8226 myeloma viability, higher = more signal;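 also: cells grown under basal conditions without added stimulus; test concentration not given here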
[16] = basal HepG2 mitochondrial membrane potential changes, profiling panel, cell-based, JC-1 fluorescence, 24 h, 100 nL compound (AID 1167); settings: higher = more signal; also: test concentration not given here
[17] = basal 3T3-L1 adipocyte mitochondrial potential changes, profiling panel, cell-based, JC-1 fluorescence, 3T3-L1 adipocytes, 24 h, 100 nL compound (AID 1168); settings: JC-1 mitochondrial fluorescence, higher = more signal, called active from +8 up or from −8 down; also: test concentration not given here
[18] = basal RPMI8226 mitochondrial membrane potential changes, profiling panel, cell-based, JC-1 fluorescence, 24 h, 100 nL compound (AID 1169); settings: RPMI8226 myeloma, JC-1 mitochondrial potential fluorescence, higher = more signal; also: test concentration not given here
[19] = basal MM1S mitochondrial membrane potential changes, profiling panel, cell-based, JC-1 fluorescence, 24 h, 100 nL compound (AID 1170); settings: higher = more signal; also: test concentration not given here
[20] = A549 lung cancer cell viability effects, profiling panel, resazurin fluorescence, 24 h, PK04 Diversity Set (AID 1171); settings: higher = more signal, called active from +8 up or from −8 down; also: test concentration not given here

NADPH oxidase 2 (Homo sapiens), sequence (P04839 whole entry, looked up): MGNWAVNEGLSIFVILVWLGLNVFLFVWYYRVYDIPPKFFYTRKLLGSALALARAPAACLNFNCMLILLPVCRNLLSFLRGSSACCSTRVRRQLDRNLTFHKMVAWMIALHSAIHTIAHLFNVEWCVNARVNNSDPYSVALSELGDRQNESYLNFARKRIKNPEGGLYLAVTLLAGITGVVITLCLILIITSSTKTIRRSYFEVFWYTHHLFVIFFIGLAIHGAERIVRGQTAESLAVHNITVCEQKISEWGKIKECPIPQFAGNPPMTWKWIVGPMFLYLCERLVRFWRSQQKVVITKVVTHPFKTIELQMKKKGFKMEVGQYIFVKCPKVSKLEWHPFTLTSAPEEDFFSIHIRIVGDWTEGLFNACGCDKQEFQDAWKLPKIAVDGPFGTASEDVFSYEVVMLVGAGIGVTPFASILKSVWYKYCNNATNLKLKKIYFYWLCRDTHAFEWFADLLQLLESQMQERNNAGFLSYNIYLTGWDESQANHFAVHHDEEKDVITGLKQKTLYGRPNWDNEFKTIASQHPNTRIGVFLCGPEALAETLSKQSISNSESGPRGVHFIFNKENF
NADPH oxidase 4 (Homo sapiens), sequence (Q9NPH5 whole entry, looked up): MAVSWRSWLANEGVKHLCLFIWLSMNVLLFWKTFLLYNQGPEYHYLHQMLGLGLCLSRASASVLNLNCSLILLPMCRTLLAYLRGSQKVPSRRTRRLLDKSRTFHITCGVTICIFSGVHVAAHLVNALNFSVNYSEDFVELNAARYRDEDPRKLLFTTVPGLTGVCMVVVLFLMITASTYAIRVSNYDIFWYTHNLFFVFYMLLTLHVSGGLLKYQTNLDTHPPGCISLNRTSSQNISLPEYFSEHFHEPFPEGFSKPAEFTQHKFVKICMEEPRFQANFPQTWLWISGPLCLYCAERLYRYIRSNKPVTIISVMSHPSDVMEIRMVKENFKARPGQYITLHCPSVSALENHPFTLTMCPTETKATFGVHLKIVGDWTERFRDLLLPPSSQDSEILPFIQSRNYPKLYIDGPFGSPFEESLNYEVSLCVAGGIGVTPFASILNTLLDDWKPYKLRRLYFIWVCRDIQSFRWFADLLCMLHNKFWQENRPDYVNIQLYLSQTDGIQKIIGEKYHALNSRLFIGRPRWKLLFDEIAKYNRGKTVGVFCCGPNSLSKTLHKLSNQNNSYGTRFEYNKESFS
NADPH oxidase 5 (Homo sapiens), sequence (Q96PH1 whole entry, looked up): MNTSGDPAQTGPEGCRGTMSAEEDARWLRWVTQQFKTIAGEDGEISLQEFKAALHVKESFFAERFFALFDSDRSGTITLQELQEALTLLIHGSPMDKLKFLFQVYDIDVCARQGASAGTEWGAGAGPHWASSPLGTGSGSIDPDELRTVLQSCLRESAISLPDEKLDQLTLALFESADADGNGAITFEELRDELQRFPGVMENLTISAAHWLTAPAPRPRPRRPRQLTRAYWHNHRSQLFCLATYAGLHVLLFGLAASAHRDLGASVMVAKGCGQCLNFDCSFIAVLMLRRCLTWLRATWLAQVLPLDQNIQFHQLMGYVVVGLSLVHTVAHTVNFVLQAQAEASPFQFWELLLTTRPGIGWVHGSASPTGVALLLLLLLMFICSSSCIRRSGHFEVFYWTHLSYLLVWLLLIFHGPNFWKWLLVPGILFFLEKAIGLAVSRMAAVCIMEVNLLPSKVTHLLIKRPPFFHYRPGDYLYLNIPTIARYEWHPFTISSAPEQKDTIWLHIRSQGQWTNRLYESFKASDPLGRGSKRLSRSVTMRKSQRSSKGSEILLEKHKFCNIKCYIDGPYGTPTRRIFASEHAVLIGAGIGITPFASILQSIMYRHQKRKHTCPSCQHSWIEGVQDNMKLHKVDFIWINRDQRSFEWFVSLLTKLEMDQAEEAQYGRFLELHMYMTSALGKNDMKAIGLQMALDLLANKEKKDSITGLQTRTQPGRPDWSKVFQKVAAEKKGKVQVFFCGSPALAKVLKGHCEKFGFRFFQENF

Q: For Cc1ccc(N2C(=O)c3ccccc3[C@@H](C(=O)NCCCN(C)C)[C@@H]2c2ccc(CO)cc2)nc1, which z-score [1] is on record?
A: 0.0376 (inactive)

Q: What about the composite z-score [2] of the same molecule?
A: -0.724

Q: What about the z-score [3] of the same molecule?
A: 1.06 (inactive)

Q: And the z-score [4]?
A: 0.392 (inactive)

Q: And the z-score [5]?
A: 0.591 (inactive)

Q: And the z-score [6]?
A: 0.304 (inactive)

Q: What about the z-score [7] of the same molecule?
A: -0.337

Q: What about the z-score [8] of the same molecule?
A: 0.911 (inactive)

Q: And the z-score [9]?
A: 0.115 (inactive)

Q: What about the z-score [10] of the same molecule?
A: 0.513

Q: What about the z-score [11] of the same molecule?
A: -0.249

Q: And the z-score [12]?
A: 0.297

Q: What about the z-score [13] of the same molecule?
A: 0.0355

Q: What about the z-score [14] of the same molecule?
A: 0.817

Q: What about the z-score [15] of the same molecule?
A: -0.71

Q: And the z-score [16]?
A: -0.685

Q: And the z-score [17]?
A: 0.208 (inactive)

Q: And the z-score [18]?
A: -0.0886

Q: What about the z-score [19] of the same molecule?
A: -0.241

Q: And the z-score [20]?
A: -0.0494 (inactive)

Q: With CC(C)C(CO)N1C(=O)[C@@H]2C3C(=O)OCCC/C=C\[C@H]3OC23C=CCN(c2ccc4ccccc4c2)C(=O)[C@@H]13 (stereo not given in full) as the molecule, how does the z-score [1] read?
A: -0.546 (inactive)

Q: What about the composite z-score [2] of the same molecule?
A: 0.0533

Q: And the z-score [3]?
A: 1.03 (inactive)

Q: And the z-score [4]?
A: 0.36 (inactive)

Q: What about the z-score [5] of the same molecule?
A: 0.204 (inactive)

Q: And the z-score [6]?
A: 0.478 (inactive)

Q: What about the z-score [7] of the same molecule?
A: -0.428

Q: And the z-score [8]?
A: 1.77 (inactive)

Q: And the z-score [9]?
A: 0.767 (inactive)

Q: And the z-score [10]?
A: 1.69

Q: And the z-score [11]?
A: -0.0401

Q: And the z-score [12]?
A: -0.0738

Q: And the z-score [13]?
A: -0.131

Q: And the z-score [14]?
A: 0.292

Q: What about the z-score [15] of the same molecule?
A: 0.457

Q: And the z-score [16]?
A: -0.0404

Q: What about the z-score [17] of the same molecule?
A: -0.0718 (inactive)

Q: What about the z-score [18] of the same molecule?
A: 0.0134

Q: What about the z-score [19] of the same molecule?
A: -0.332

Q: What about the z-score [20] of the same molecule?
A: -0.525 (inactive)
